From PubChem BioAssay (NCI)
About 79,000 compounds went through this panel and 15% of them were active in at least one assay; those are over-represented in the sample as a whole. Values without a mark were called inactive. Calls of active or inactive are those of the source. No stated cut-off is given here; in the data, active means growth inhibition above about 70%; inactive means the rest.

Key:
[1] = NCI Yeast Anticancer Drug Screen. Data for the wt1 strain (AID 149);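 further: 0% = growth of vehicle-treated wt1 cultures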; conditions: S. cerevisiae wt1 strain (SPY 50644) growth inhibition, hits give high values
In short: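 Yeast wt1 strain exposed to compounds; growth inhibition measured relative to vehicle-treated controls.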

[2] = NCI Yeast Anticancer Drug Screen. Data for the rad50EPP+ strain (AID 151);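 further: 0% = growth of vehicle-treated control cultures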; conditions: S. cerevisiae rad50 mutant strain, hits give high values
In short: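 Genetically defined yeast (rad50EPP+, DNA damage repair alteration) is grown with compound, and inhibition of growth is expressed relative to vehicle-treated controls.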

[3] = NCI Yeast Anticancer Drug Screen. Data for the rad50 strain (AID 155);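 further: 0% = growth of vehicle-only cultures of the same strain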; conditions: S. cerevisiae rad50 strain growth inhibition, hits give high values
In short: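 Yeast carrying a defined DNA repair defect were exposed to test compounds, and growth was compared with vehicle-treated controls to give percent inhibition.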

[4] = NCI Yeast Anticancer Drug Screen. Data for the mec2-1 strain (AID 157); conditions: S. cerevisiae mec2-1 strain, hits give high values
In short: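 Each compound was tested on mec2-1 yeast, a strain altered in DNA damage repair or cell cycle control. Growth inhibition is reported relative to vehicle.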

[5] = NCI Yeast Anticancer Drug Screen. Data for the sgs1 mgt1 strain (AID 161);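 further: 0% = growth of cultures given vehicle only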; conditions: S. cerevisiae sgs1 mgt1 strain, hits give high values
In short: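 Genetically altered yeast, compound exposure, growth inhibition relative to vehicle.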

[6] = NCI Yeast Anticancer Drug Screen. Data for the CLN2oe strain (AID 163);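 further: 0% = growth of vehicle-only control cultures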; conditions: S. cerevisiae CLN2oe strain, hits give high values
In short: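 First, the altered yeast strain was treated with each compound; second, its growth was measured; finally, inhibition was derived by comparison with vehicle controls.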

[7] = NCI Yeast Anticancer Drug Screen. Data for the cln2 rad14 strain (AID 165);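 further: 0% = growth equal to vehicle treated cultures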; conditions: S. cerevisiae cln2 rad14 strain, hits give high values
In short: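 Test compounds were added to cln2 rad14 yeast cultures; inhibition of growth was then determined by comparison with vehicle treatment.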

[8] = NCI Yeast Anticancer Drug Screen. Data for the bub3 strain (AID 167); conditions: S. cerevisiae bub3 mutant strain, hits give high values
In short: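 Compounds were applied to a genetically altered yeast strain carrying a cell-cycle control defect. Growth inhibition was scored against vehicle-treated controls.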

[9] = NCI Yeast Anticancer Drug Screen. Data for the wt2 strain (AID 169);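 further: 0% = growth of vehicle-treated yeast cultures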; conditions: S. cerevisiae wt2 strain growth inhibition, hits give high values
In short: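 The panel's yeast strains carry defined changes in DNA repair or cell cycle genes. Each strain is grown with compound, and growth loss is scored relative to vehicle.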

[10] = NCI Yeast Anticancer Drug Screen. Data for the mlh1 strain (AID 171);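 further: 0% = growth of vehicle-treated control cultures of the same strain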; conditions: S. cerevisiae mlh1 strain growth inhibition, hits give high values
In short: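 Inhibition values reflect reduced yeast growth in the presence of compound, referenced to vehicle controls, using a strain chosen for its alteration in DNA repair or cell cycle control.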

[11] = NCI Yeast Anticancer Drug Screen. Data for the sgs1 strain (AID 173);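 further: 0% = growth of vehicle-only control cultures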; conditions: S. cerevisiae sgs1 mutant, hits give high values
In short: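 Vehicle-treated cultures served as reference for growth inhibition of a yeast strain altered in DNA damage repair or cell cycle control after compound exposure.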

[12] = NCI Yeast Anticancer Drug Screen. Data for the mlh1 rad18 strain (AID 175); conditions: S. cerevisiae mlh1 rad18 strain growth inhibition, hits give high values
In short: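 Inhibition values reflect reduced growth of mutant yeast versus vehicle-treated controls following compound exposure; the mutations affect DNA damage repair.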

[13] = NCI Yeast Anticancer Drug Screen. Data for the rad18 strain (AID 177); conditions: S. cerevisiae rad18 mutant growth inhibition, hits give high values
In short: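 Steps: expose repair-mutant yeast to compound; measure growth; express as inhibition relative to vehicle control.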

[14] = NCI Yeast Anticancer Drug Screen. Data for the rad14 strain (AID 159);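 further: 0% = growth of vehicle-treated control cultures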; conditions: S. cerevisiae rad14 strain growth inhibition, hits give high values
In short: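 Yeast cells carrying a defined DNA-repair defect were exposed to compounds, and growth inhibition was calculated relative to vehicle-treated control cultures.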

[15] = at 5.0 µM (retest, dose inferred, filed as 0.5)
[16] = at 50.0 µM (retest, dose inferred, filed as 5.0)

O=C1c2ccc(O)cc2C(=O)c2c(O)ccc(O)c21
growth inhibition ([1]; at 1.2 µM): 4%
growth inhibition ([1]; at 3.7 µM): 17%
growth inhibition ([1]; at 11.0 µM): 94% (active)
growth inhibition ([1]; at 33.0 µM): 97% (active)
growth inhibition ([1]; at 100.0 µM): 93% (active)
growth inhibition ([2]; at 1.2 µM): 25%
growth inhibition ([2]; at 3.7 µM): 64%
growth inhibition ([2]; at 11.0 µM): 93% (active)
growth inhibition ([2]; at 33.0 µM): 93% (active)
growth inhibition ([2]; at 100.0 µM): 88% (active)
growth inhibition ([3]; at 1.2 µM): 16%
growth inhibition ([3]; at 3.7 µM): 35%
growth inhibition [3, 15]: 53%
growth inhibition ([3]; at 11.0 µM): 87% (active)
growth inhibition ([3]; at 33.0 µM): 95% (active)
growth inhibition [3, 16]: 90% (active)
growth inhibition ([3]; at 50.0 µM): 71.2% (active)
growth inhibition ([3]; at 100.0 µM): 89% (active)
growth inhibition ([4]; at 1.2 µM): 9%
growth inhibition ([4]; at 3.7 µM): 28%
growth inhibition [4, 15]: 45%
growth inhibition ([4]; at 11.0 µM): 87% (active)
growth inhibition ([4]; at 33.0 µM): 95% (active)
growth inhibition [4, 16]: 93% (active)
growth inhibition ([4]; at 50.0 µM): 49.1%
growth inhibition ([4]; at 100.0 µM): 89% (active)
growth inhibition [5, 15]: 50%
growth inhibition [5, 16]: 90% (active)
growth inhibition ([5]; at 50.0 µM): 77.2% (active)
growth inhibition ([6]; at 1.2 µM): 7%
growth inhibition ([6]; at 3.7 µM): 21%
growth inhibition ([6]; at 11.0 µM): 92% (active)
growth inhibition ([6]; at 33.0 µM): 94% (active)
growth inhibition ([6]; at 100.0 µM): 91% (active)
growth inhibition [7, 15]: 32%
growth inhibition [7, 16]: 88% (active)
growth inhibition ([7]; at 50.0 µM): 51%
growth inhibition ([8]; at 1.2 µM): -2%
growth inhibition ([8]; at 3.7 µM): 0%
growth inhibition [8, 15]: 18%
growth inhibition ([8]; at 11.0 µM): 62%
growth inhibition ([8]; at 33.0 µM): 91% (active)
growth inhibition [8, 16]: 92% (active)
growth inhibition ([8]; at 50.0 µM): 29%
growth inhibition ([8]; at 100.0 µM): 88% (active)
growth inhibition ([9]; at 1.2 µM): 1%
growth inhibition ([9]; at 3.7 µM): 19%
growth inhibition ([9]; at 11.0 µM): 92% (active)
growth inhibition ([9]; at 33.0 µM): 96% (active)
growth inhibition ([9]; at 100.0 µM): 90% (active)
growth inhibition ([10]; at 1.2 µM): 4%
growth inhibition ([10]; at 3.7 µM): 20%
growth inhibition ([10]; at 11.0 µM): 88% (active)
growth inhibition ([10]; at 33.0 µM): 94% (active)
growth inhibition ([10]; at 100.0 µM): 91% (active)
growth inhibition ([11]; at 1.2 µM): 3%
growth inhibition ([11]; at 3.7 µM): 19%
growth inhibition ([11]; at 11.0 µM): 90% (active)
growth inhibition ([11]; at 33.0 µM): 95% (active)
growth inhibition ([11]; at 100.0 µM): 91% (active)
growth inhibition [12, 15]: 48%
growth inhibition [12, 16]: 97% (active)
growth inhibition ([12]; at 50.0 µM): 68.7%
growth inhibition ([13]; at 1.2 µM): 6%
growth inhibition ([13]; at 3.7 µM): 17%
growth inhibition ([13]; at 11.0 µM): 88% (active)
growth inhibition ([13]; at 33.0 µM): 94% (active)
growth inhibition ([13]; at 100.0 µM): 89% (active)

O=S(=O)(CCC[C@H]1[C@@H](CCOCc2ccccc2)C2CCCN1O2)c1ccccc1 (stereo partly specified)
growth inhibition ([1]; at 1.2 µM): 2%
growth inhibition ([1]; at 3.7 µM): 2%
growth inhibition ([1]; at 11.0 µM): 1%
growth inhibition ([1]; at 33.0 µM): 1%
growth inhibition ([1]; at 100.0 µM): 19%
growth inhibition ([2]; at 1.2 µM): 0%
growth inhibition ([2]; at 3.7 µM): -1%
growth inhibition ([2]; at 11.0 µM): 2%
growth inhibition ([2]; at 33.0 µM): 2%
growth inhibition ([2]; at 100.0 µM): 4%
growth inhibition ([3]; at 1.2 µM): -3%
growth inhibition ([3]; at 3.7 µM): -13%
growth inhibition [3, 15]: -9%
growth inhibition ([3]; at 11.0 µM): -13%
growth inhibition ([3]; at 33.0 µM): 10%
growth inhibition [3, 16]: -11%
growth inhibition ([3]; at 50.0 µM): -4.6%
growth inhibition ([3]; at 100.0 µM): 22%
growth inhibition ([4]; at 1.2 µM): 4%
growth inhibition ([4]; at 3.7 µM): 4%
growth inhibition [4, 15]: -9%
growth inhibition ([4]; at 11.0 µM): 5%
growth inhibition ([4]; at 33.0 µM): 13%
growth inhibition [4, 16]: -22%
growth inhibition ([4]; at 50.0 µM): -19.2%
growth inhibition ([4]; at 100.0 µM): 27%
growth inhibition ([14]; at 1.2 µM): 1%
growth inhibition ([14]; at 3.7 µM): -3%
growth inhibition ([14]; at 11.0 µM): 3%
growth inhibition ([14]; at 33.0 µM): 10%
growth inhibition ([14]; at 100.0 µM): 25%
growth inhibition [5, 15]: 9%
growth inhibition [5, 16]: 20%
growth inhibition ([5]; at 50.0 µM): -23.6%
growth inhibition ([6]; at 1.2 µM): 1%
growth inhibition ([6]; at 3.7 µM): 6%
growth inhibition ([6]; at 11.0 µM): 5%
growth inhibition ([6]; at 33.0 µM): 16%
growth inhibition ([6]; at 100.0 µM): 37%
growth inhibition [7, 15]: -7%
growth inhibition [7, 16]: 46%
growth inhibition ([7]; at 50.0 µM): 42.5%
growth inhibition ([8]; at 1.2 µM): 1%
growth inhibition ([8]; at 3.7 µM): 2%
growth inhibition [8, 15]: 22%
growth inhibition ([8]; at 11.0 µM): 2%
growth inhibition ([8]; at 33.0 µM): 6%
growth inhibition [8, 16]: 10%
growth inhibition ([8]; at 50.0 µM): -12.1%
growth inhibition ([8]; at 100.0 µM): 12%
growth inhibition ([9]; at 1.2 µM): -1%
growth inhibition ([9]; at 3.7 µM): -1%
growth inhibition ([9]; at 11.0 µM): -3%
growth inhibition ([9]; at 33.0 µM): 2%
growth inhibition ([9]; at 100.0 µM): 26%
growth inhibition ([10]; at 1.2 µM): 3%
growth inhibition ([10]; at 3.7 µM): 3%
growth inhibition ([10]; at 11.0 µM): 1%
growth inhibition ([10]; at 33.0 µM): 7%
growth inhibition ([10]; at 100.0 µM): 26%
growth inhibition ([11]; at 1.2 µM): 2%
growth inhibition ([11]; at 3.7 µM): 3%
growth inhibition ([11]; at 11.0 µM): 2%
growth inhibition ([11]; at 33.0 µM): 19%
growth inhibition ([11]; at 100.0 µM): 41%
growth inhibition [12, 15]: -14%
growth inhibition [12, 16]: -2%
growth inhibition ([12]; at 50.0 µM): 0.4%
growth inhibition ([13]; at 1.2 µM): 2%
growth inhibition ([13]; at 3.7 µM): 6%
growth inhibition ([13]; at 11.0 µM): 4%
growth inhibition ([13]; at 33.0 µM): 7%
growth inhibition ([13]; at 100.0 µM): 19%
